The compounds below were run on Plasmodium falciparum (assay: GSK_TCMDC: Inhibition of Plasmodium falciparum 3D7 in whole red blood cells, using parasite LDH activity as an index of growth. Test compounds present at 2uM).
Format: functional

Row | SMILES | Inhibition [%]
1 | CN(C)Cc1ccc(-c2ccc3c(Nc4ccc(Oc5ccccn5)cc4)ccnc3c2)o1 | 100
2 | Fc1cccc(Cl)c1-c1nc(NCCC(c2ccccc2)c2ccccc2)no1 | 99
3 | O=C(NOCCOc1ccccc1)c1ccccc1 | 98
4 | C=C[C@H]1CN2CC[C@H]1C[C@@H]2[C@@H](O)c1ccnc2ccc(OC)cc12 [QUINIDINE] | 98
5 | COc1ccc2nccc(N3CCC(SCCNS(=O)(=O)c4ccc5c(c4)OCCO5)C3)c2n1.Cl (stereo not given) | 94
6 | COc1ccc(NC(=O)c2ccc3[nH]c(-c4ccc(Cl)cc4)cc3c2)cc1OCCN(C)C | 100
7 | Cc1ccc(NC(=O)Nc2ccccc2F)cc1-c1ccc(C(=O)Nc2ccncc2)cc1 | 99
8 | O=C(NCC1CC1)C1CCN(C(c2ccccc2)c2nc3ccccc3s2)CC1 (stereo not given) | 92
9 | CCOc1cccc(C(=O)Nc2nonc2-c2ccc(OC)c(OC)c2)c1 | 92
10 | Fc1cccc(COc2ccc(Nc3ncnc4cc(/C=C/[C@@H]5CCCN5)sc34)cc2Cl)c1 | 100
11 | COc1cc(Nc2nccc(N3CCC(NS(=O)(=O)c4ccc(NC(C)=O)cc4)CC3)n2)cc(OC)c1OC | 91
12 | Br.Cc1cccc2c(CON3C(N)=NC(N)=NC3(C)C)cccc12 | 94
13 | CN(Cc1ccccc1)C1CCCN(c2cc(NC(=O)c3ccc(F)cc3)ccn2)C1.O=C(O)C(F)(F)F (stereo not given) | 93
14 | Cc1cc(N(C)C)nc(Nc2ccc(NS(=O)(=O)c3ccccc3)cc2)n1 | 92
15 | O=C(Nc1ccc(OC2CCN(Cc3ccsc3)C2)c(Cl)c1)c1ccc(F)cc1.O=C(O)C(F)(F)F (stereo not given) | 89
16 | COc1ccc2c(=NN=Cc3ccc(F)cc3)cc(C)[nH]c2c1 | 100
17 | COc1ccc(C2CC(c3cccs3)=NN2C(=O)COc2cccc(C(C)=O)c2)cc1OC (stereo not given) | 99
18 | Br.CCC(CCON1C(N)=NC(N)=NC1(C)C)c1ccc(Cl)c(Cl)c1 (stereo not given) | 94
19 | CC1CN(c2ccc3occ(C(=O)Nc4ccc(-c5ccncc5)c(Cl)c4)c3c2)CC(C)N1C.Cl (stereo not given) | 100
20 | O=C(O)C(F)(F)F.O=C1CCCN1CCCNCc1cccc(-c2ccc(-c3nc4ccccc4[nH]3)s2)c1 | 97

Row | SMILES | Inhibition [%]
21 | CC12CCC(C(=O)N(CC(O)Cn3c4ccc(Cl)cc4c4cc(Cl)ccc43)C1=O)C2(C)C (stereo not given) | 100
22 | O=C(/C=C/C=C/c1ccc(Cl)c(Cl)c1)NCCCCCN1CCCC2CCCCC21 (stereo not given) | 91
23 | Cn1nc(C(=O)N2CCC(c3[nH]ncc3Cc3ccccc3)CC2)c2ccccc2c1=O | 95
24 | NC1=NC(c2ccccc2)(c2ccccc2)C(=O)N1CCCCc1ccccn1 | 94
25 | COc1ccccc1NC(=O)Nc1cccc(-c2cccc(-c3nc4cc(C(F)(F)F)ccc4[nH]3)c2)c1 | 100
26 | CS(=O)(=O)c1ccc2c(c1)CCN(CCC1CCC(NC(=O)C(=Cc3cccc(C#N)c3)c3ccc(-c4ccccc4)cc3)CC1)CC2 (stereo not given) | 99
27 | Cc1cc(C(F)(F)F)n2nc(C(=O)N(C)Cc3cncn3Cc3ccc(F)cc3)cc2n1 | 100
28 | Cc1cc(CNCCCCCCNCc2cccc([N+](=O)[O-])c2)ccc1O | 90
29 | Cn1c(-c2ccccc2)cc2c3c(=O)cc(C(F)(F)F)[nH]c3ccc21 | 95
30 | O=C(NCCCCCN1CCC(c2c[nH]c3ccccc23)CC1)Nc1ccc(Cl)cc1Cl | 99
31 | CCC(CC)OC(=O)C(C)c1cccc(C(=O)c2ccccc2)c1 (stereo not given) | 93
32 | CCn1c2ccccc2c2cc(C=NN=c3cc(C)[nH]c4ccccc34)ccc21 | 100
33 | CC(=O)Nc1ccc(CN2CCc3ccc(NS(=O)(=O)c4ccc(-c5cccc(C(F)(F)F)c5)cc4)cc3CC2)s1 | 82
34 | CCCCCCN1CCCN(Cc2ccc(C(=O)Nc3ccc(F)c(F)c3)cc2)CC1.O=C(O)C(F)(F)F | 84
35 | CCCCCNC(=N)c1ccc(OCCCCCOc2ccc(C(=N)NCCCCC)cc2)cc1.Cl | 99
36 | COc1ccc(/N=C(\N)Nc2ccccc2)nc1Cc1ccccc1 | 81
37 | Cc1ccc(Nc2nccc(Nc3ccc4c(C)n[nH]c4c3)n2)cc1F.Cl | 95
38 | CCC(Nc1noc(-c2c(-c3ccccc3)noc2C)n1)c1ccccc1 (stereo not given) | 99
39 | CCCCN(CCCC)CCCN(CCCN(CCCC)CCCC)c1cc(C)nc(Nc2ccc3cc(Br)ccc3c2)n1.Cl | 100
40 | COc1ccc2c(NN=Cc3ccccc3F)ccnc2c1 | 98
